Screens: PubChem, several laboratories
The list is not random: actives were taken first. Their share in the collection is about 5.2%.
M18AAP inhibitor: PfM18AAP inhibitors, malaria aminopeptidase, primary screen, biochemical, QFRET, recombinant enzyme | AID 1822, 2009 | inhibition, % at 7.35 µM | M18 aspartyl aminopeptidase (Plasmodium falciparum 3D7) | H-Glu-NHMec fluorogenic cleavage | actives 1.2% (n = 290,000);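 active = inhibition above the campaign mean inhibition over all tested compounds plus 3 SD, cut at about 28% in these data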;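 note: 0% = plate median of test compound wells and 100% = 2 mM ZnCl2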
ALR inh: inhibitors of human ALR sulfhydryl oxidase, primary screen, biochemical, H2O2 detection, HRP-luminol luminescence, single point; FAD-linked sulfhydryl oxidase ALR (Homo sapiens), P55789; inhibition, % (no concentration beside the values); AID 485317, 2010; actives 3.8% (n = 290,000); purified ALR, DTT oxidation;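 active = mean replicate inhibition above about 79%, with every replicate also reaching it, limit read from the data; inconclusive = only one of the two criteria met; inactive = mean below limit and not every replicate reaching it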
Yeast superoxide: reduction of superoxide in aged yeast, primary screen, HTS; AID 2690, 2010; S. cerevisiae aged cells, superoxide DHE fluorescence; active compounds read low; superoxide response (% of plate mean), % at 10 µM; actives 0.18% (n = 330,000);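 active = superoxide response under a set limit, about three screen SD below normal, cut at about 65% in these data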;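 note: yeast aged for seven days with compound at 30 °C before DHE staining; 100% = average MFI of all compound-treated wells on the plate with controls excluded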
NRP1-CendR mod: modulators of CendR peptide binding to NRP-1, primary screen, biochemical, fluorescence polarization, uHTS; FAM-RPARPAR peptide binding to NRP-1; inhibition, % at 25 µM; Neuropilin-1 (Homo sapiens), O14786; actives 0.85% (n = 360,000); AID 602438, 2012;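 active = inhibition or corrected inhibition above about 18%, plus a signal ratio from 0.5 to 1.5, limit read from the data, passing the limit was not always enough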
APOBEC3A inh: APOBEC3A ssDNA deaminase inhibitors, primary screen, selectivity assay for APOBEC3G inhibitor project, biochemical, FAM/TAMRA oligo cleavage fluorescence. recombinant A3A, FAM/TAMRA ssDNA deamination fluorescence. inhibition, % at 20 µM. actives 0.41% (n = 330,000). AID 493011, 2011;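 active = at least 40% inhibition at 20 µM here, with at most 30% in a related deaminase screen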;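 note: plate controls were A3A with DMSO for no effect and wells lacking A3A enzyme for full effect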
APOBEC3G inh: APOBEC3G DNA deaminase inhibitors, primary screen, biochemical, fluorescence, single-stranded DNA substrate, uHTS | recombinant A3G, ssDNA deamination FAM/TAMRA fluorescence | inhibition, % at 20 µM | AID 493012, 2011 | DNA dC->dU-editing enzyme APOBEC-3G (Homo sapiens), Q9HC16 | actives 0.28% (n = 330,000);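 active = inhibition of at least 40% at 20 µM, with no more than 30% in the related APOBEC3A deaminase screen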;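 note: plate controls were DMSO wells with A3G for no effect and wells lacking A3G enzyme for full effect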
Target sequence (Q9HC16 whole entry, looked up): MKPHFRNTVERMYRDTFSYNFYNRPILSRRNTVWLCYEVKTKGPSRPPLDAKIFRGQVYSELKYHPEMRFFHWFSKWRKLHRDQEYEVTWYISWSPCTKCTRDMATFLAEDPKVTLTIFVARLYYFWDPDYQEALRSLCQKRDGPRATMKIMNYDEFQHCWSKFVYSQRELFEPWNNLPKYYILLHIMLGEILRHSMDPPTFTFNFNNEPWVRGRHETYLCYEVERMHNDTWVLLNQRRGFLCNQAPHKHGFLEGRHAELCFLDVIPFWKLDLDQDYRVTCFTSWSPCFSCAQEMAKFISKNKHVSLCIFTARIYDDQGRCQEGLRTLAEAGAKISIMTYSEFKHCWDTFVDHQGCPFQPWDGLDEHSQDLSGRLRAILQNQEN
* = called active by the depositor; ? = inconclusive; . = no result shown.

SMILES	M18AAP inhibitor	ALR inh	Yeast superoxide	NRP1-CendR mod	APOBEC3A inh	APOBEC3G inh
Cc1ccc(CNC(=O)CS(=O)Cc2nc(-c3ccccc3F)oc2C)cc1 (stereo not drawn)	5.2	95.6*	112.5	-0.3	-7.0	-6.0
COc1ccc(N2CCN(c3ncccn3)CC2)cc1	7.8	99.5*	94.7	7.1	-5.6	-2.5
CC(CN1CCOCC1)OC(=O)COc1ccc(F)cc1 (stereo not drawn)	-2.0	-13.7	103.0	5.0	-1.4	-3.8
Cc1nnc(SCC(=O)NC2CCCc3c2cnn3-c2ccc(F)cc2F)o1 (stereo not drawn)	2.5	-7.0	97.4	-18.7	-1.9	-4.8
CC(=O)n1c(=O)c2ccccc2c(=O)n1-c1ccccc1	7.2	97.9*	104.9	-5.5	-4.6	-6.9
COC(=O)CNC(c1ccccc1)c1cc(Br)ccc1N (stereo not drawn)	-15.3	99.2*	84.2	9.3	1.3	1.1
COc1cc(/C=N\NC(=O)c2c(C)nc3cc(C)ccn23)ccc1O	2.3	96.9*	89.2	9.6	-1.8	-7.0
COc1cc(C=NN2CCCCC2)cc(OC)c1OC	.	.	.	-9.0	.	.
COc1cc2c(=O)n(CCC(=O)NCC3CCCO3)c(=O)n(CC(=O)Nc3ccc(C)c(C)c3)c2cc1OC (stereo not drawn)	-2.1	-4.0	98.2	-0.9	2.5	20.6
CC(=Nc1cccc(C)c1)c1sc2ccccc2c1O	1.2	2.8	106.1	-27.1	-2.1	1.6
c1ccc(-c2csc(Nc3cccnc3)n2)nc1	1.3	5.5	89.8	1.2	-6.1	-8.5
C=CCC1(CC=C)CCCN1C(=O)c1cc(COc2cccc(OC)c2)on1	-3.3	-22.5	107.3	21.4*	-3.5	-5.5
Cc1ccc(C)c(OCCn2c(=O)c3c(ncn3C3CCCC3)n(Cc3ccccc3)c2=O)c1	-2.2	0.9	91.2	-1.5	-0.4	-6.9
CCn1c(CNC(=O)c2ccco2)nnc1SCC(=O)c1ccc(OC)cc1	1.3	28.3	120.0	1.3	1.5	4.2
CCCCc1c(O)nc(SCC(=O)N2CCOCC2)n(-c2ccccc2OC)c1=O	8.9	1.9	118.4	4.8	-0.9	-4.2
c1nc(N2CCCCC2)c2[nH]cnc2n1	3.7	5.7	99.3	0.5	4.9	-2.9
CC(=O)c1ccccc1NS(=O)(=O)c1cccc2nonc12	-2.7	11.2	113.2	-0.7	0.8	1.8
CCc1cccc(Oc2nn[nH]n2)c1	1.2	98.1*	128.9	5.8	6.1	1.3
CSCc1ccc(C(=O)NCc2ccc(F)cc2)cc1	1.5	98.0*	100.6	3.2	1.8	-0.3
O=C(O)CCn1c(=O)c2ccccc2c2ccccc2c1=O	-2.8	-1.3	99.1	9.9	-4.8	-3.7
CCN1C(=O)Nc2cccc3cccc1c23	.	31.2	103.5	-3.6	-4.6	-5.2
Cc1cc(O)c(/C=N/Nc2ccc(Cl)cc2)c(=O)o1	-2.4	98.0*	120.4	-11.5	6.0	32.0
N#CC1=C2SCN(Cc3ccco3)CN2C(=O)CC1c1cccc2ccccc12 (stereo not drawn)	29.8*	-5.5	102.3	-8.5	-2.8	5.2
O=C1CCCN1CCCNC(=S)Nc1ccc(Nc2ccccc2)cc1	-0.3	99.4*	91.7	1.9	1.6	-4.7
Cc1ccc(S(=O)(=O)N(CC(=O)NCCSCc2ccco2)c2ccc(F)cc2)cc1	-6.4	-1.7	98.8	.	0.6	1.1
O=C(CC(Cc1ccccc1)c1ccco1)NCc1ccco1 (stereo not drawn)	5.7	2.9	103.5	-1.2	2.4	3.8
CCOC(=O)N1CCC(NC(=O)c2ccc3snnc3c2)CC1	-0.8	97.9*	108.5	-2.0	-0.8	-1.2
CCNC(=O)c1sc(=S)n(CC)c1N	-15.3	99.4*	108.4	7.7	2.2	-0.8
Cc1[nH]c(C)c(S(=O)(=O)NCc2ccc(N(C)C)cc2)c1C(=O)N1CCCC1	4.4	98.2*	89.9	7.6	-8.0	-6.1
